{"source": "paper PMC7862700", "about": "“An all-to-all approach to the identification of sequence-specific readers for epigenetic DNA modifications on cytosine”", "experiment_in_all_cases": "DAPPL (digital affinity profiling via proximity ligation, sequencing); 10 mM Tris-HCl pH 7.5, 50 mM NaCl, 1 mM DTT, 4% glycerol, room temperature, 30 min; GST-TFs on glutathione beads, 16-mer random dsDNA library, 0.1% formaldehyde crosslink after washing; high values mean tight binding", "key": {"FEV": {"biological_target": "T1, FEV (Homo sapiens, UniProt Q99581 1-238)", "T1 sequence": "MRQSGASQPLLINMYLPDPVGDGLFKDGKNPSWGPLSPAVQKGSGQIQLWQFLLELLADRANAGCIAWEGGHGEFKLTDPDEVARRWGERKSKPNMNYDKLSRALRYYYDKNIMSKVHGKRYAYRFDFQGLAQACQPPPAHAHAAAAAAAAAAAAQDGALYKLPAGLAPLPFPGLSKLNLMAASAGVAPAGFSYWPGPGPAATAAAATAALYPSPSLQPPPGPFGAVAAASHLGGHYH", "conditions": "protein: recombinant; tags: N-terminal GST; dsDNA, one strand shown", "procedure,_shortened": "(§1)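 In yeast, human transcription factors were expressed with a GST fusion, then pulled down on glutathione beads and given DNA barcodes. Pooled with a tag-only sample, they were exposed to 200 nmole of a 16-mer random double-stranded DNA library (Tris/NaCl/DTT/glycerol buffer, room temperature, 30 min), washed, crosslinked with 0.1% formaldehyde, proximity-ligated using BsaI/T4 ligase for 1 h at 37 °C, PCR-amplified and read on an Illumina NextSeq500. Each hexamer's frequency of reads for a factor, divided by the matching frequency for the tag-only sample, gives the binding signal.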"}, "ETV5": {"biological_target": "ETV5 (Homo sapiens, UniProt P41161 1-510)", "sequence (P41161 whole entry)": "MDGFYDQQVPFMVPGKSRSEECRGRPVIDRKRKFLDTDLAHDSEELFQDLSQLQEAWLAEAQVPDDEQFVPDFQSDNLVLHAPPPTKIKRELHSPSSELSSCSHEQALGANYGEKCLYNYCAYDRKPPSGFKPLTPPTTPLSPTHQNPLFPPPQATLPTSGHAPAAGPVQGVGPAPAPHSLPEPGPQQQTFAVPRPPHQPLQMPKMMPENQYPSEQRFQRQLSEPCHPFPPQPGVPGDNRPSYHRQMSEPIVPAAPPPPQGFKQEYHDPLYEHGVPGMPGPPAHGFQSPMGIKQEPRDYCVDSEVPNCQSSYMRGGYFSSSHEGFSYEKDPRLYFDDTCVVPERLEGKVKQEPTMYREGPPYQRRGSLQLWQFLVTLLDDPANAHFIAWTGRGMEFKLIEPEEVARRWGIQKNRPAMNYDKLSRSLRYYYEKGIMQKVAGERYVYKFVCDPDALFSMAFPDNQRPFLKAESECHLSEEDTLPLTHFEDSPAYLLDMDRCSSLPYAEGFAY", "conditions": "protein: recombinant; tags: N-terminal GST; dsDNA, one strand shown", "procedure,_shortened": "as §1"}, "HSF1": {"biological_target": "HSF1 (Homo sapiens, UniProt Q00613 1-529)", "sequence (Q00613 whole entry)": "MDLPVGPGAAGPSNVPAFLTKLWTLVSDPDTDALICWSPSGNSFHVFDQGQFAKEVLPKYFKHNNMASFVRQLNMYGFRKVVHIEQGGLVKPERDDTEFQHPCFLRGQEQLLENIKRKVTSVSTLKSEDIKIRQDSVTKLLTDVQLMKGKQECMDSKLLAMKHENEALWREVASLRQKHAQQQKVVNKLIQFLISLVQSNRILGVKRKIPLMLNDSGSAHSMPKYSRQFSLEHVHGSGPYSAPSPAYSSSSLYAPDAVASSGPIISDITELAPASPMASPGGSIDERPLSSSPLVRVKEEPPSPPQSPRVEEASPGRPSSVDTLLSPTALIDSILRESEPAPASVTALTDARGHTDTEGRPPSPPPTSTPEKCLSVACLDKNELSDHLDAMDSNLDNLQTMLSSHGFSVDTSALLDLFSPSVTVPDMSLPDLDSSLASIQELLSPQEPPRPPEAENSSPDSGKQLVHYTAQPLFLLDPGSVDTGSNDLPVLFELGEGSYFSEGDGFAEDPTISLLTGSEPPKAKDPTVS", "conditions": "protein: recombinant; tags: N-terminal GST; chain copies: 3; dsDNA, one strand shown", "procedure,_shortened": "as §1"}, "SPIC": {"biological_target": "T2, SPIC (Homo sapiens, UniProt Q8N5J4 1-248)", "T2 sequence": "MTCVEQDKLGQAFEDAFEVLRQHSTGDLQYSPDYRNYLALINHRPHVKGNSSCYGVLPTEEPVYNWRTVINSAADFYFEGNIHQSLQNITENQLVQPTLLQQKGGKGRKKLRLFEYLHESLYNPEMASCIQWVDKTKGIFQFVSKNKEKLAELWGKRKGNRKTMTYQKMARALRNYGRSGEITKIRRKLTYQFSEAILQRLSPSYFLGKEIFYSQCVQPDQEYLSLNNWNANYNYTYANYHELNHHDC", "conditions": "protein: recombinant; tags: N-terminal GST; dsDNA, one strand shown", "procedure,_shortened": "as §1"}, "ELF4": {"biological_target": "ELF4 (Homo sapiens, UniProt Q99607 1-663)", "sequence (Q99607 whole entry)": "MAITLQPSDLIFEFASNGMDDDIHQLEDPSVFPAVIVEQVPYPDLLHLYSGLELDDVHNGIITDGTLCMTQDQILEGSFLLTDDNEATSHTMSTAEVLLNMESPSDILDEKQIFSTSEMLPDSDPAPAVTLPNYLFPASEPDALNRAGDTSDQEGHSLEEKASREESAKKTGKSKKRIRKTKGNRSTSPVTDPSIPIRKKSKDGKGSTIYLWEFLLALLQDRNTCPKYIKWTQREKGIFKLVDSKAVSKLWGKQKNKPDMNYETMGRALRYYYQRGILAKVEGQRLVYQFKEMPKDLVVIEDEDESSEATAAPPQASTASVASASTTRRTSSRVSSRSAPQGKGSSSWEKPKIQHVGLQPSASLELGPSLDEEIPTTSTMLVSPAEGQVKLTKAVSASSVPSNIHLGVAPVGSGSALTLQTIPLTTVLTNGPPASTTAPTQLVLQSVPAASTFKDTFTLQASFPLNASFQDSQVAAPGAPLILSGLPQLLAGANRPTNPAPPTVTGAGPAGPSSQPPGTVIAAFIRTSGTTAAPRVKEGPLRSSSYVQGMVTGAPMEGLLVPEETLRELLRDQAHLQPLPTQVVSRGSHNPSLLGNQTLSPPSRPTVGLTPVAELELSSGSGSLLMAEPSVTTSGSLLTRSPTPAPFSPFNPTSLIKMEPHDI", "conditions": "protein: recombinant; tags: N-terminal GST; dsDNA, one strand shown", "procedure,_shortened": "as §1"}, "ELK4": {"biological_target": "T3, ELK4 (Homo sapiens, UniProt P28324-2 1-405)", "T3 sequence": "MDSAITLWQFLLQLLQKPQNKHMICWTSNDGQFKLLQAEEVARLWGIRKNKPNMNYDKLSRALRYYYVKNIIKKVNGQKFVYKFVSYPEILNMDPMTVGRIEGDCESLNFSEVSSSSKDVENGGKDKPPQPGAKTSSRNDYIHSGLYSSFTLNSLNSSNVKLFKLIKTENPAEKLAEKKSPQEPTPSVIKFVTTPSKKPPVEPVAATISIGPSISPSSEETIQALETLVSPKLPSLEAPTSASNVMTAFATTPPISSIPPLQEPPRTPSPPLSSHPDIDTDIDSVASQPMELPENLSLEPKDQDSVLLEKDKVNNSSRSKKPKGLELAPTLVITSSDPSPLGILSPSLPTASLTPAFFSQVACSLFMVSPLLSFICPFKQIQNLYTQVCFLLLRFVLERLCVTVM", "conditions": "protein: recombinant; tags: N-terminal GST; dsDNA, one strand shown", "procedure,_shortened": "as §1"}, "ETV2": {"biological_target": "T4, ETV2 (Homo sapiens, UniProt O00321 1-342)", "T4 sequence": "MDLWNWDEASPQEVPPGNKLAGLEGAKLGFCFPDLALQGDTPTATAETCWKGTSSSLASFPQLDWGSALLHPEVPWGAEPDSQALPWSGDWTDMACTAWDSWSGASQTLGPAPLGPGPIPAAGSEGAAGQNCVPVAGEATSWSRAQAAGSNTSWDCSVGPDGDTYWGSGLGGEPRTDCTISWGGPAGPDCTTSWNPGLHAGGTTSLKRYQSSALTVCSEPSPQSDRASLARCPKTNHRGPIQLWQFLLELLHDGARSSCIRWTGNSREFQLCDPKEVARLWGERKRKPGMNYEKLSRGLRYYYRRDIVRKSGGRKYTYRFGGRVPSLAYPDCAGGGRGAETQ", "conditions": "protein: recombinant; tags: N-terminal GST; dsDNA, one strand shown", "procedure,_shortened": "as §1"}, "ELF3": {"biological_target": "T5, ELF3 (Homo sapiens, UniProt P78545 1-371)", "T5 sequence": "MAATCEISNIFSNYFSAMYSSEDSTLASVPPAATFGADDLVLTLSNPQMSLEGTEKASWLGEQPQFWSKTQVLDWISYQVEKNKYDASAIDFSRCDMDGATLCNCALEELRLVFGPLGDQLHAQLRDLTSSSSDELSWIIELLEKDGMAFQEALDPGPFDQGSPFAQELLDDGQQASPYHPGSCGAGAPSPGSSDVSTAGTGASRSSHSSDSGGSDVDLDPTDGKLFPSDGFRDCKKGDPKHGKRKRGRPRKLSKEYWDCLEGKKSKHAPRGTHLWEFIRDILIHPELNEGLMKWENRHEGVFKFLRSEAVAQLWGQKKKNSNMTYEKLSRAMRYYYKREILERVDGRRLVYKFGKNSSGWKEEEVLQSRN", "conditions": "protein: recombinant; tags: N-terminal GST; dsDNA, one strand shown", "procedure,_shortened": "as §1"}, "CRX": {"biological_target": "CRX (Homo sapiens, UniProt O43186 1-299)", "sequence (O43186 whole entry)": "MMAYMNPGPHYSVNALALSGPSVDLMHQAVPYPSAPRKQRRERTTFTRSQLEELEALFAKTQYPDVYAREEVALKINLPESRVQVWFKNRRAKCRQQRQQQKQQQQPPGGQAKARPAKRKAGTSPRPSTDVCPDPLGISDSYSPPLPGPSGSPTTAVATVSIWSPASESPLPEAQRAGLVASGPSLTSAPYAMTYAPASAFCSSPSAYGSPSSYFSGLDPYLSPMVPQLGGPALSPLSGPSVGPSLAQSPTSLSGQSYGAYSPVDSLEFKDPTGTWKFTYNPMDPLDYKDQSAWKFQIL", "conditions": "protein: recombinant; tags: N-terminal GST; dsDNA, one strand shown", "procedure,_shortened": "as §1"}}}
{"sequence": "TGCGAA", "values": [{"measurement": "binding signal", "setting": "FEV", "result": "1.14 fold enrichment (6-mer frequency, TF over GST control)"}, {"measurement": "binding signal", "setting": "ETV5", "result": "1.23 fold enrichment (6-mer frequency, TF over GST control)"}, {"measurement": "binding signal", "setting": "HSF1", "result": "1.21 fold enrichment (6-mer frequency, TF over GST control)"}, {"measurement": "binding signal", "setting": "SPIC", "result": "1.02 fold enrichment (6-mer frequency, TF over GST control)"}, {"measurement": "binding signal", "setting": "ELF4", "result": "1.21 fold enrichment (6-mer frequency, TF over GST control)"}, {"measurement": "binding signal", "setting": "ELK4", "result": "1.19 fold enrichment (6-mer frequency, TF over GST control)"}, {"measurement": "binding signal", "setting": "ETV2", "result": "1.18 fold enrichment (6-mer frequency, TF over GST control)"}, {"measurement": "binding signal", "setting": "ELF3", "result": "1.14 fold enrichment (6-mer frequency, TF over GST control)"}, {"measurement": "binding signal", "setting": "CRX", "result": "1.06 fold enrichment (6-mer frequency, TF over GST control)"}]}
